Source: PubChem BioAssay (NCATS)
Records with an inconclusive call do not appear. Unmarked numbers belong to inactive results. Active and inactive are the calls of the source. Calls come from the whole dose curve; as a rule, active = well fitted inhibition curve with a large enough effect; inconclusive = small, poorly fitted or top-dose-only effect; inactive = flat fitted curve, though single readings scatter.

Tested on: CRL-7250
Test: Cytotoxic Profiling of Annotated Libraries Using Quantitative High-Throughput Screening (AID 1296008); note: nearly all actives have a fitted effect of over 60% in size
Conditions: Five cell lines viability, CellTiter-Glo ATP luminescence, 48-72 h; max response: stronger effect = lower value
Method in brief: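 Cytotoxicity was measured as CellTiter-Glo ATP luminescence, read after 10 min at room temperature. Compound treatment of the cells lasted 48 or 72 hr at 37 degrees Celsius in a qHTS format.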
% is set by controls: 0 for no effect and ±100 for the full control effect; potency is the fitted concentration of half-maximal effect.

| Structure (SMILES) | max response | Potency | outcome |
| --- | --- | --- | --- |
| O=C1NC(Cc2c[nH]c3ccccc23)C(=O)NC1Cc1c[nH]c2ccccc12 (centres undefined) | -0.609% |  |  |
| O=C(O)C1CN(Cc2ccc(-c3nc4cc(Cc5ccccc5F)ccc4s3)c(F)c2)C1 | 1.29% |  |  |
| O=C(O[C@H]1[C@@H]2C[C@@H]3OC[C@](O)([C@@H]1Cl)[C@H]2C(O[C@@H]1O[C@H](CO)[C@@H](O)[C@H](O)[C@H]1O)O3)c1ccc(O)c(O)c1 (some centres undefined) | -7.93% |  |  |
| CC(C)c1c2cc(-c3ccnc(NC4CCC(NC5CCOCC5)CC4)n3)ccc2nn1C (centres undefined) |  | 580 nM (active) |  |
| O=C(NCc1ccccn1)Nc1nnc(-c2ccco2)o1 | 0.451% |  |  |
| CC(=O)OC/C=C(\C)C(CC1C(C)=C(OC(C)=O)C(=O)C2C(C)(C)C(O)CCC12C)OC(C)=O (centres undefined) | 1.57% |  |  |
| Cc1cc(Nc2ncc3cc(-c4c(Cl)cccc4Cl)c(=O)n(C)c3n2)ccc1F |  | 1840 nM (active) |  |
| C/C=C/C(O)C1OC(=O)CC1Nc1ccc(C(=O)O)cc1 (centres undefined) | 4.31% |  |  |
| COc1ncc2cc(C(=O)Nc3cc(C(=O)NCc4cccc(Cl)c4)ccc3Cl)c(=O)[nH]c2n1 |  |  | inactive |
| C[C@@H]1O[C@@H](O[C@H]2[C@H](O[C@H]3[C@H](O)[C@@H](C(=O)O)O[C@@H](O[C@H]4CC[C@@]5(C)C(CC[C@]6(C)C5CC[C@]57OC[C@@]8(CCC(C)(C)CC85)[C@H](O)C[C@]76C)C4(C)C)[C@@H]3O[C@@H]3O[C@H](CO)[C@@H](O[C@@H]4OC[C@@H](O)[C@H](O)[C@H]4O)[C@H](O)[C@H]3O)O[C@H](CO)[C@H](O)[C@@H]2O)[C@H](O)[C@H](O)[C@H]1O (some centres undefined) | -4.31% |  |  |
| O=S(=O)(NCC1CC1)c1ccc(Nc2nccc(N3CCCc4cc(O)ccc43)n2)cc1 |  | 1160 nM (active) |  |
| Nc1nccn2c(C3CCC(C(=O)O)CC3)nc(-c3cc4cccc(Cl)c4[nH]3)c12 (centres undefined) |  | 1460 nM (active) |  |
| C=C(C)C1CCC2(C(=O)O[C@@H]3O[C@H](CO[C@@H]4O[C@H](CO)[C@@H](O)[C@H](O)[C@H]4O)[C@@H](O)[C@H](O[C@@H]4O[C@@H](C)[C@H](O)[C@@H](O)[C@H]4O)[C@H]3O)CCC3(C(=O)O)C(CCC4C5(C)CCC(O)C(C)(C)C5CCC43C)C12 (some centres undefined) |  |  | inactive |
| C=C[C@]1(C)C[C@H](O)[C@@H]2[C@H](OC(=O)[C@@H]2C)C1/C(C)=C/O[C@@H]1O[C@H](CO)[C@@H](O)[C@H](O)[C@H]1O (some centres undefined) | -0.594% |  |  |
| CC1C=CC2CCCCC2C1CCC1CC(O)CC(=O)O1 (centres undefined) | -5.84% |  |  |
| CC/C=C\CCO[C@@H]1O[C@H](CO)[C@@H](O)[C@H](O)[C@H]1O | -3.17% |  |  |
| Cc1ccc(Cc2c(C)nc3nc(SCC(=O)NCCN4CCNCC4)nn3c2C)cc1 |  |  | inactive |
| CC1(C)CC[C@]2(C(=O)O[C@@H]3O[C@H](CO[C@@H]4O[C@H](CO)[C@@H](O)[C@H](O)[C@H]4O[C@@H]4O[C@H](CO)[C@@H](O)[C@H](O)[C@H]4O)[C@@H](O)[C@H](O[C@@H]4O[C@H](CO)[C@@H](O)[C@H](O)[C@H]4O)[C@H]3O)CC[C@]3(C)C(=CCC4[C@@]5(C)CC[C@@H](O)[C@@](C)(C(=O)O[C@@H]6O[C@H](CO)[C@@H](O)[C@H](O)[C@H]6O)C5CC[C@]43C)[C@@H]2C1 (some centres undefined) |  |  | inactive |
| COc1cc(C(=O)O)ccc1OC1OC(CO)C(O)C(O)C1O (centres undefined) |  |  | inactive |
| CC1CCC2(OC1)OC1CC3C4CC=C5CC(O)CC(O[C@@H]6OC[C@@H](O)[C@H](O)[C@H]6O)C5(C)C4CCC3(C)C1(O)C2C (some centres undefined) |  |  | inactive |

| Structure (SMILES) | max response | Potency | outcome |
| --- | --- | --- | --- |
| CCC(COC)n1nnc2c(Nc3ccc(OC)cc3C)nc(C)cc21 (centres undefined) |  |  | inactive |
| CC(/C=C/C1=CC2=CC(=O)C(C)(O)C(O)C2=CO1)=C\C(C)CCO (centres undefined) | -1.14% |  |  |
| CCCn1c(=O)c2[nH]c(-c3ccc(OCC(=O)O)cc3)nc2n(CCC)c1=O | 3.25% |  |  |
| CC(C)(C)CCN1C[C@@H]2C(CNC(=O)c3cc(Cl)cc(Cl)c3)[C@@H]2C1 (some centres undefined) | -6.01% |  |  |
| CC[C@@H](O)C[C@@H]1C(C)=C[C@@H]2CCCC[C@@H]2[C@@]1(C)C(=O)O | -0.45% |  |  |
| CCn1cc(NC(=S)Nc2cc(Cl)ccc2OC)c(C(N)=O)n1 | -6.99% |  |  |
| CC(=O)O[C@H]1[C@@H](O)[C@H](O[C@H]2[C@@H]3C=CO[C@@H](O[C@H]4O[C@@H](CO)[C@H](O)[C@@H](O)[C@@H]4O)[C@@H]3[C@@]3(CO)O[C@@H]23)O[C@@H](C)[C@@H]1OC(=O)/C=C/c1ccccc1 | -1.67% |  |  |
| CC(C)c1cccc2c(-c3ccccc3)cc(-c3ccc(-c4ccc(C(=O)O)cc4)[nH]3)nc12 | -17.4% |  |  |
| C[C@@H]1CN(Cc2ccccc2)C[C@H]1c1nc2c(cnn2C2CCOCC2)c(=O)[nH]1 | -0.22% |  |  |
| CC(Oc1ccc2[nH]nc(/C=C/c3cnn(CCO)c3)c2c1)c1c(Cl)cncc1Cl (centres undefined) |  | 1460 nM (active) |  |
| CC(=O)O[C@@H]1C[C@H](O)[C@@]23CO[C@H](O)[C@]1(C)C2C[C@@H](O)[C@]1(C)C3C(=O)[C@H](OC(C)=O)[C@@]2(C)[C@H](c3ccoc3)C[C@H]3O[C@]321 (some centres undefined) |  | 485 nM (active) |  |
| COc1ccc(-c2ccc(-c3cn(C(=O)N4CCCCC4c4ccccc4)nn3)cc2)cc1 (centres undefined) |  |  | inactive |
| C=C(C(=O)O)[C@@H]1CC[C@@]2(C)CC[C@H](O)[C@@]2(C(C)=O)C1 |  |  | inactive |
| CCC(CC)C(=O)Nc1sc2c(c1C#N)CCC(C(C)(C)CC)C2 (centres undefined) |  |  | inactive |
| CC1(C)CC2C(C1)C(C)(O)C13CC1(COC3=O)C2O (centres undefined) | -28% |  |  |
| CC1=CC(=O)CC(C)(C)[C@@]1(O)CC[C@@H](C)O[C@@H]1O[C@H](CO)[C@@H](O)[C@H](O)[C@H]1O | 0.369% |  |  |
| CC(=O)O[C@@H]1[C@@H](OC(=O)/C=C/c2ccccc2)[C@@H](OC(C)=O)[C@H](O[C@H]2[C@@H]3C=CO[C@@H](O[C@@H]4O[C@H](CO)[C@@H](O)[C@H](O)[C@H]4O)[C@@H]3[C@@]3(CO)O[C@@H]23)O[C@H]1C |  |  | inactive |
| C=C1C[C@]23C[C@H]1CC[C@H]2[C@@]12CC[C@H](O)[C@@](C)(C(=O)O1)[C@H]2[C@@H]3C(=O)O | -11.3% |  |  |
| Cc1cc(OCc2nc(-c3ccccc3Cl)cs2)ccc1OCC(=O)O | -3.46% |  |  |
